# POLK inh – blocks human DNA polymerase kappa activity | Q9UBT6 | purified Pol kappa, fluorescent DNA synthesis assay, 10 min | Potency, µM (top dose mostly 107 µM), for the others: top-dose activity, negative = inhibition, actives largely listed as inhibitors | hit rate 0.53% among 400,000 | AID 588579; further: on the % scale 0 is the no-effect control and ±100 the full control effect
#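 10 nM Pol kappa preincubated 15 min at room temperature with compounds, then reaction started with substrate at 50 nM final. Fluorescence read kinetically at 0 and 10 min; buffer-only wells served as negative control.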
# Pol beta inh – inhibitors of human DNA polymerase beta; Potency, µM (series often up to 114 µM), without a hit: top-dose activity change, negative = inhibition, most hits filed as inhibitors; AID 485314; hit rate 1.3% among 340,000; Pol beta primer extension/strand displacement, fluorescence kinetic; further: on the % scale 0 is the no-effect control and ±100 the full control effect
#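 Enzyme-only controls used 10 nM Pol beta; buffer lacking enzyme served as negative control. Compound preincubated 15 min, then 50 nM substrate added; 0 and 10 min reads at room temperature.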
# POLI inh – DNA polymerase iota (human) inhibition. AID 588590. hit rate 1% among 390,000. Q9UNA4. Pol iota fluorescent replication assay, 10 min. Potency, µM (series often up to 115 µM), inactives show at the highest dose activity, negative = inhibition, actives largely listed as inhibitors
# Target sequence (Q9UNA4 whole entry, looked up): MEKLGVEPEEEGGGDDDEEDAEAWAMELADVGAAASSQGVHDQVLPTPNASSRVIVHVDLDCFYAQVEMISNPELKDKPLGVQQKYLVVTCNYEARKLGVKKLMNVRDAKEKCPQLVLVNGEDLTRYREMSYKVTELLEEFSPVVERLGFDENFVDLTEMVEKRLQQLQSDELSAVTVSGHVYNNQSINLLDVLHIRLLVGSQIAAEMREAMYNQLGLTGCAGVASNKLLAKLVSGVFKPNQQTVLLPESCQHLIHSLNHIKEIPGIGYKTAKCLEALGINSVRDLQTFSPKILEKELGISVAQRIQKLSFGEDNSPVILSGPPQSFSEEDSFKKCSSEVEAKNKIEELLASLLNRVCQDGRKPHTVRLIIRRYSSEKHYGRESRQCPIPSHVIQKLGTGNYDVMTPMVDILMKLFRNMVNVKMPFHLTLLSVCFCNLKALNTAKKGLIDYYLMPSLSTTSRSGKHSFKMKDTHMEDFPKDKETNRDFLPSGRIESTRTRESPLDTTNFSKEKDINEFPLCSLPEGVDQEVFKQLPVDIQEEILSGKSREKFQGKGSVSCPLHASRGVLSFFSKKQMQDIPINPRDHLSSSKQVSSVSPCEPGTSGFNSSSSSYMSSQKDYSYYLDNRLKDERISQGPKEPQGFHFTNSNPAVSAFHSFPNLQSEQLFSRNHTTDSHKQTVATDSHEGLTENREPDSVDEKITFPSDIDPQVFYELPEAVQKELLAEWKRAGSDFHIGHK
#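 Pol iota at 10 nM preincubated 15 min with compounds at room temperature; reaction started with fluorescent substrate, 50 nM final. Fluorescence read kinetically at 0 and 10 min; buffer-only wells as negative control.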
# FEN1 inh – blocks human flap endonuclease 1; Recombinant FEN1 flap cleavage, fluorescence, 15 min; Potency, µM (highest dose often 114 µM), without a hit: at the highest dose activity change, negative = inhibition, usual class: inhibitors; hit rate 0.35% among 390,000; AID 588795; further: on the % scale 0 is the no-effect control and ±100 the full control effect; nearly all actives have a fitted effect of over 65% in size
#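 Compounds are tested as a concentration series against 10 nM FEN1; after a 15 min room-temperature preincubation, 50 nM substrate starts cleavage, with plate reads at 0 and 15 min. Normalized responses are fitted by a Hill equation.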
# WRN helicase inh – blocks human WRN helicase. WRN helicase unwinding, fluorescent forked duplex, kinetic. Potency, µM (series often up to 114 µM), inactives show at the top dose activity change, negative = inhibition, actives largely listed as inhibitors. hit rate 0.46% among 360,000; further: on the % scale 0 is the no-effect control and ±100 the full control effect; nearly all actives have a fitted effect of over 55% in size
#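 Screening of the MLSMR collection measured strand separation of a quenched forked DNA duplex (100 nM) by 20 nM WRN with 2 mM ATP, all final. Compounds were preincubated with enzyme 15 min at room temperature.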
# Pol eta inh – blocks human DNA polymerase eta activity; Potency, µM (highest dose often 114 µM), without a hit: at the highest dose activity change, negative = inhibition, most hits filed as inhibitors; recombinant Pol eta, fluorescent DNA replication assay; hit rate 1.2% among 390,000; Q9Y253; further: on the % scale 0 is the no-effect control and ±100 the full control effect
#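 Pol eta at 10 nM preincubated with compounds 15 min at room temperature; reaction started with fluorescent substrate (50 nM final) and read kinetically at 0 and 10 min.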
# * marks the source's active call; other numbers are inactive results; ? = inconclusive; · = no result given; [ ] = another dose, or the depositor's remark. A selection: hits, their analogues and other compounds. The true share with any hit is near 2.4%. The call rests on the fitted dose curve; in most records, active means well fitted curve in the direction sought with a large enough effect; inconclusive means small, poorly fitted or top-dose-only effect, or another doubt; inactive means no such curve, though single readings can be large; an effect the other way counts as inactive or inconclusive. Potency means the concentration at half of the fitted maximal effect.
SMILES,POLK inh,Pol beta inh,POLI inh,FEN1 inh,WRN helicase inh,Pol eta inh
O=S(=O)(c1ccc(F)cc1)N1CCC(Oc2ccc(-n3cnnn3)cc2)CC1,-22.7%,17.9%,1.3%,14.6%,·,-10.8%
CCCCNC(=O)CSc1nc2cc3c(cc2c(=O)n1CCCC(=O)NCc1ccc2c(c1)OCO2)OCO3,-5.4%[60.1 µM],38.4%,89.1µM*,-8.6%,·,-5.1%
CCc1ccc2c(O)c3c(cc2c1C(=O)OC)C(=O)c1c(O)ccc(O)c1C3=O,7.94µM*,·,·,·,·,·
N#CC1=C(c2ccc(-c3ccccc3)cc2)COC1=O,-20.7%,?,?,0.9%,-1.9%[57.1 µM],89.1µM*
Cc1cc(F)ccc1NC(=O)CCS(=O)(=O)c1cc2c3c(c1)CCN3C(=O)CC2,-11.2%,8.7%,-23.3%,-3.0%,·,-19.7%
CCOc1ccc(OCC)c(NC(=O)C2CCCN(S(=O)(=O)c3ccc4c(c3)oc(=O)n4C)C2)c1 (configuration not stated),-2.7%,2.5%,59.9%,-1.3%,·,-18.0%
Clc1ccc(/C=C\c2nccc3c2[nH]c2ccccc23)cc1,0.9%,28.7%,95.2%,8.8%,6.2%,-24.3%
CC1Cc2ccccc2N1C(=O)CSc1nnc(-c2ccccc2Cl)o1 (configuration not stated),-0.3%,-0.9%,15.3%,-14.9%,·,·
O=C(O)CCC(=O)Nc1ccc(Cc2ccc(NC(=O)CCC(=O)O)c(O)c2)cc1O,-40.7%,-0.2%,?,-2.2%,-9.4%[57.1 µM],15.8µM*
O=C(O)COc1ccccc1/C=C1\SC(=Nc2ccc(F)cc2)N(c2ccc(F)cc2)C1=O,5.2%,-5.1%,15.0%,-33.9%,-0.2%[11.6 µM],56.2µM*
COc1ccc(-n2ncc3c2ncn2nc(COc4ccc(Cl)cc4)nc32)cc1,3.7%,2.4%,-13.8%,22.7%,·,·
O=C(Nc1ccccc1)c1ccc(N2CCN(c3ccccn3)CC2)c(S(=O)(=O)N2CCOCC2)c1,-12.5%,-19.8%,89.1µM*,-15.0%,-12.2%,-18.2%
O=C(N/N=C/c1ccccc1O)NC12CC3CC(CC(C3)C1)C2,-2.6%,2.3%,-10.3%,-28.5%,-4.4%,-12.3%
Cc1c(/C=C2\SC(=Nc3cccc(C(=O)O)c3)NC2=O)c2ccccc2n1C,-37.2%,?,?,?,-18.4%[11.6 µM],79.4µM*
Cc1cccc(NC(=O)CC2SC(=O)N(c3ccccc3)C2=O)c1 (configuration not stated),-18.6%,22.4%,1.2%,0.6%,100µM*,-3.5%
CCOc1ccc(NC(=O)CN(C)C(=O)CN2C(=O)c3ccc([N+](=O)[O-])cc3C2=O)cc1OCC,-11.3%,·,1.0%,11.5%,-19.4%,-17.2%
Cc1c(NC(=O)C(C)OC(=O)c2cccnc2Cl)c(=O)n(-c2ccccc2)n1C (configuration not stated),5.1%,·,79.4µM*,0.1%,2.9%,-9.2%
Cc1nc([N+](=O)[O-])cn1CC(O)c1ccc2c(c1)OCO2 (configuration not stated),-17.8%,·,?,-8.1%,·,·
O=Cc1cc2cc3c(cc2nc1Cl)OCCO3,1.4%,4.2%,37.2%,5.4%,8.7%,8.3%
Cc1ccc(C2=NN(C(=O)CCCC(=O)O)C(c3ccco3)C2)cc1 (configuration not stated),-1.3%,89.1µM*,65.3%,3.0%,-7.1%,-12.2%
O=[N+]([O-])c1cc2c(c([N+](=O)[O-])c1)Nc1ccccc1O2,·,·,·,·,-4.9%,?
C=C(C)C(=O)Nc1cccc(C2=NOC3(C2)C[C@H](C(N)=O)N(C(=O)CC#N)C3)c1 (some centres not stated),?,35.5µM*,?,-11.4%,-31.8%,20µM*
COCCn1c(SCC(=O)NC2CCCC2)nc2cccnc21,12.7%,-10.8%,9.6%,3.9%,1.8%,-7.8%
Cn1c(CNC(=O)CSc2nc(-c3cccc(Cl)c3)nc3cc(=O)[nH]n23)nc2ccccc21,-28.2%,?,?,5.8%,·,-11.0%
COc1cc(-c2nc3ccccn3c2/N=C/c2cc(OC)c(O)cc2Cl)ccc1O,?,25.1µM*,?,?,-20.9%,?
SMILES,POLK inh,Pol beta inh,POLI inh,FEN1 inh,WRN helicase inh,Pol eta inh
O=C(N/N=C/c1ccc(OC(F)F)cc1)c1ccc(Br)cc1,-3.2%,79.4µM*,-13.8%,0.1%,-6.2%,-14.1%
CC1=NN(c2ccc(Br)cc2)C(=O)/C1=C/c1ccc(-c2ccccc2C(=O)O)o1,-9.8%,-0.1%,?,?,-22.5%[11.6 µM],79.4µM*
CCn1c(SCC(=O)N/N=C/C(C)=C\c2ccco2)nnc1-c1ccccc1,?,28.2µM*,44.7µM*,7.2%,-4.8%[11.6 µM],?
O=C1C=C(Nc2ccccc2)c2ccccc2C1=O,2.1%,-2.2%,22.4µM*,-9.1%,3.4%[11.6 µM],?
Cc1sc2ncn(CC(=O)NCc3ccco3)c(=O)c2c1-c1ccc(F)cc1,-13.9%,?,30.3%,7.1%,-16.5%,79.4µM*
CCn1cc(CN2CCC(C(=O)Nc3ccc(Oc4ccccc4F)cc3)CC2)cn1,·,·,·,·,1.8%,-3.9%
CC1(C(=O)NCc2ccc(F)cc2)Oc2ccccc2NC1=O (configuration not stated),-8.1%,-24.3%,2.4%,0.3%,-29.2%,5.4%
CCN(CC)S(=O)(=O)c1ccc(OC)c(NC(=O)/C=C/c2ccco2)c1,-8.7%,-21.1%,?,-17.8%,-8.2%,79.4µM*
Oc1ccccc1Oc1c(F)c(F)nc(N2CCCC2)c1F,-7.5%[60.1 µM],44.7µM*,?,-10.4%,-15.9%,-20.7%
Cc1ccc(Cn2c(=O)n(Cc3ccc(Cl)cc3)c(=O)c3cccnc32)cc1,4.7%,2.5%,-20.8%,1.8%,·,-5.2%
Cc1nnc(NC(=O)CSc2nnc(-c3ccco3)n2C(C)C)s1,-4.7%,-7.2%,84.0%,4.3%,-1.9%,-7.0%
CN(C(=O)CSc1nc(-c2ccc(C(C)(C)C)cc2)c(C#N)c(=O)[nH]1)C1CCCCC1,-19.0%,?,?,-34.6%,-9.2%[11.6 µM],35.5µM*
C[C@H](NC(=O)C1CC(=O)N(c2ccc3c(c2)OCO3)C1)C(=O)NC1CCCC1 (some centres not stated),-1.5%,23.4%,49.6%,19.6%,2.1%,-13.8%
N#Cc1c(NC(=O)c2ccccc2Cl)n(Cc2ccccc2)c2nc3ccccc3nc12,-17.3%,70.8µM*,20µM*,?,?,35.5µM*
O=C(O)CCC(=O)N1N=C(c2ccco2)CC1c1ccco1 (configuration not stated),?,8.5%,50.1µM*,-2.3%,-2.4%[11.6 µM],?
Cc1coc2c(C)c3oc(=O)c(CC(=O)NCc4ccccc4)c(C)c3cc12,-7.2%,-9.0%,37.1%,-7.3%,·,-14.8%
O=C(O)c1cc(N/N=C/c2ccc(-c3ccc(F)cc3)o2)ccc1Cl,-13.5%,-11.7%,?,-2.3%,-27.7%,?
CCOc1ccc2[nH]c(=O)c(CN(Cc3nnnn3Cc3ccco3)C3CCCCC3)cc2c1,-13.4%,20µM*,6.5%,1.4%,-16.2%,1.4%
Cc1cccc(N2CCN(C(=O)CCS(=O)(=O)c3ccc(Br)cc3)CC2C)c1 (configuration not stated),89.1µM*,25.1µM*,44.7µM*,-4.2%,?,?
